Source: PubChem BioAssay (NCATS)
Records with an inconclusive call do not appear. Calls of active or inactive are those of the source. Unless noted, the call rests on the fitted dose curve; in most records, active means well fitted inhibition curve with a large enough effect; inconclusive means small, poorly fitted or top-dose-only effect; inactive means flat fitted curve, though single readings scatter.

Legend:
[1] = qHTS drug screen for cell cycle checkpoint inhibitors in PARPi-resistant BRCA-mutant ovarian cancer cell lines. (AID 1963452; calls by dose curve); settings: PEO1/OlaR viability, CellTiter-Glo luminescence, 96 h, stronger effect = lower value
Outline: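 PEO1, PEO4 and PEO1/OlaR ovarian cancer cells, 600 per well, exposed 96 h at 37C to a dilution series. Viability read by CellTiter-Glo luminescence, normalized to DMSO and empty wells; activity summarized as Z-AUC.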

[2] = qHTS for identification of novel therapeutic agents for treatment of microphthalmiaassociated transcription factor (MiT) renal cell carcinoma (RCC) (AID 1963991; calls by dose curve; further: potency means the concentration at half of the fitted maximal effect;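 on z-score: curves scaled with 100% = DMSO viability and 0% = empty wells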); settings: CellTiter-Glo, 48 h; for z-score: stronger effect = lower value; for Potency: active = Z-AUC below -0.8 in all three lines
Outline: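 UOK109/UOK124/UOK145 (TFE3 fusions, three partners); 500 cells/well; MIPE v4.0, 1912 cpds, 11 conc.; 48 h, 37 C; CellTiter-Glo, 15 min RT; lum. Norm.: DMSO 100%, empty 0%.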

7G8 = assay: qHTS profiling for inhibitors of Plasmodium falciparum proliferation (AID 504749); further: nearly all actives have a fitted effect of over 60% in size; further: potency means the concentration at half of the fitted maximal effect; settings: P. falciparum in erythrocytes, SYBR Green DNA, 72 h; series mostly up to 28.7 µM
Outline: (§1)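 Three-day growth assay of blood-stage parasites in erythrocytes (0.3% parasitemia, 2.5% hematocrit) at 37 C, 5% CO2, quantified by SYBR Green DNA staining after overnight detergent lysis.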

ATS95 = assay: as above; settings: P. falciparum in erythrocytes, SYBR Green DNA, 72 h; series mostly up to 28.7 µM
Outline: as §1

3D7 = assay: as above; settings: P. falciparum in erythrocytes, SYBR Green DNA, 72 h; series mostly up to 28.7 µM
Outline: as §1

AA1029 = assay: as above; settings: P. falciparum in erythrocytes, SYBR Green DNA, 72 h; series mostly up to 28.7 µM
Outline: as §1

AS120 = assay: as above; settings: P. falciparum in erythrocytes, SYBR Green DNA, 72 h; series mostly up to 28.7 µM
Outline: as §1

ATS189 = assay: as above; settings: P. falciparum in erythrocytes, SYBR Green DNA, 72 h; series mostly up to 28.7 µM
Outline: as §1

C2A = assay: as above; settings: P. falciparum in erythrocytes, SYBR Green DNA, 72 h; series mostly up to 28.7 µM
Outline: as §1

CP185 = assay: as above; settings: P. falciparum in erythrocytes, SYBR Green DNA, 72 h; series mostly up to 28.7 µM
Outline: as §1

CP191 = assay: as above; settings: P. falciparum in erythrocytes, SYBR Green DNA, 72 h; series mostly up to 28.7 µM
Outline: as §1

CP192 = assay: as above; settings: P. falciparum in erythrocytes, SYBR Green DNA, 72 h; series mostly up to 28.7 µM
Outline: as §1

CP194 = assay: as above; settings: P. falciparum in erythrocytes, SYBR Green DNA, 72 h; series mostly up to 28.7 µM
Outline: as §1

CP201 = assay: as above; settings: P. falciparum in erythrocytes, SYBR Green DNA, 72 h; series mostly up to 28.7 µM
Outline: as §1

CP203 = assay: as above; settings: P. falciparum in erythrocytes, SYBR Green DNA, 72 h; series mostly up to 28.7 µM
Outline: as §1

CP211 = assay: as above; settings: P. falciparum in erythrocytes, SYBR Green DNA, 72 h; series mostly up to 28.7 µM
Outline: as §1

CP215 = assay: as above; settings: P. falciparum in erythrocytes, SYBR Green DNA, 72 h; series mostly up to 28.7 µM
Outline: as §1

CP217 = assay: as above; settings: P. falciparum in erythrocytes, SYBR Green DNA, 72 h; series mostly up to 28.7 µM
Outline: as §1

CP237 = assay: as above; settings: P. falciparum in erythrocytes, SYBR Green DNA, 72 h; series mostly up to 28.7 µM
Outline: as §1

CP238 = assay: as above; settings: P. falciparum in erythrocytes, SYBR Green DNA, 72 h; series mostly up to 28.7 µM
Outline: as §1

[3] = measured here: PEO1 parental Z-AUC
[4] = TFE3-RCC UOK109 viability, measured here: UOK109 Z-AUC
[5] = TFE3-RCC viability, measured here: UOK124 Z-AUC
[6] = TFE3-RCC viability, measured here: UOK145 Z-AUC

## COc1cc(OC)c(NC(=O)Nc2cc(C)on2)cc1Cl
[1]
  Z-AUC: 1.05 (inactive)
[1]; [3]
  Z-AUC: 1.02
[1]; measured here: PEO4 Z-AUC
  Z-AUC: 1.3
[2]; [4]
  z-score: 0.422
[2]; [5]
  z-score: 0.71
[2]; [6]
  z-score: 0.616

## C[C@H](CCC(=O)O)[C@H]1CCC2C3C[C@H](O)[C@@H]4C[C@H](O)CC[C@]4(C)C3CC[C@@]21C (some centres not stated)
[1]
  Z-AUC: 0.00585 (inactive)
[1]; [3]
  Z-AUC: 0.454
[1]; measured here: PEO4 Z-AUC
  Z-AUC: 0.29
[2]; [4]
  z-score: 0.156
[2]; [5]
  z-score: 0.446
[2]; [6]
  z-score: 0.00817

## CC(=O)OC[C@@H]1O[C@@H](n2ccc(=O)[nH]c2=O)[C@H](OC(C)=O)[C@H]1OC(C)=O
[1]
  Z-AUC: 0.415 (inactive)
[1]; [3]
  Z-AUC: 0.423
[1]; measured here: PEO4 Z-AUC
  Z-AUC: 0.195
[2]; [4]
  z-score: 0.396
[2]; [5]
  z-score: 1.22
[2]; [6]
  z-score: 0.244

## COc1ccc([C@@H]2CNC(=O)C2)cc1OC1CCCC1
7G8
  Potency: inactive

## Nc1nc2c(c(=O)[nH]1)N(C=O)[C@H](CNc1ccc(C(=O)N[C@@H](CCC(=O)O)C(=O)O)cc1)CN2
7G8
  Potency: inactive
ATS95
  Potency: inactive

## CCC(C(=O)O)C1CCC(C)C(C(C)C(O)C(C)C(=O)C(CC)C2OC3(C=CC(O)[C@@]4(CC[C@](C)(C5CC[C@@](O)(CC)C(C)O5)O4)O3)C(C)CC2C)O1 (some centres not stated)
ATS95
  Potency: 1120 nM (active)

## O=C(C=CC=Cc1ccc2c(c1)OCO2)N1CCCCC1
[2]; [4]
  z-score: 0.531
[2]; [5]
  z-score: 0.306
[2]; [6]
  z-score: 0.432

## C[C@@]12C[C@@]3(O)O[C@@H](O1)[C@]1(COC(=O)c4ccccc4)[C@@H]3C[C@@]12O[C@@H]1O[C@H](CO)[C@@H](O)[C@H](O)[C@@H]1O
[2]; [4]
  z-score: -0.0471
[2]; [5]
  z-score: 0.702
[2]; [6]
  z-score: -0.0246

## CC(=O)C1=C(O)C=C2Oc3c(C(C)=O)c(O)c(C)c(O)c3C2(C)C1=O (configuration not stated)
[2]; [4]
  z-score: 0.861
[2]; [5]
  z-score: 0.834
[2]; [6]
  z-score: -0.166

## CCOc1cc2ncc(C#N)c(Nc3ccc(OCc4ccccn4)c(Cl)c3)c2cc1NC(=O)C=CCN(C)C
[2]; TFE3-RCC UOK109 viability
  Potency: 16.6 nM (active)
[2]; [4]
  z-score: -2.6
[2]; [5]
  z-score: -0.947
[2]; [6]
  z-score: -1.43

## CCN(CC)CCNC(=O)c1c(C)[nH]c(C=C2C(=O)Nc3ccc(F)cc32)c1C
[2]; TFE3-RCC UOK109 viability
  Potency: 34000 nM (active)
[2]; [4]
  z-score: -1.15
[2]; [5]
  z-score: -1.68
[2]; [6]
  z-score: -1.38

## C[C@]12CCC(=O)C=C1[C@@H]1CC1[C@H]1[C@H]3[C@@H]4C[C@H]4[C@@]4(CCC(=O)O4)[C@@]3(C)CC[C@H]12 (some centres not stated)
[2]; [4]
  z-score: 0.661
[2]; [5]
  z-score: 0.572
[2]; [6]
  z-score: -2.84

## O=C(C=Cc1ccc(CN(CCO)CCc2c[nH]c3ccccc23)cc1)NO
[2]; TFE3-RCC UOK109 viability
  Potency: 590 nM (active)
[2]; [4]
  z-score: -1.47
[2]; [5]
  z-score: -3.24
[2]; [6]
  z-score: -1.37

## CC(=O)[C@]1(O)Cc2c(O)c3c(c(O)c2[C@@H](O[C@H]2C[C@H](N)[C@@H](O)[C@H](C)O2)C1)C(=O)c1ccccc1C3=O
[2]; TFE3-RCC UOK109 viability
  Potency: 332 nM (active)
[2]; [4]
  z-score: -1.95
[2]; [5]
  z-score: -1.91
[2]; [6]
  z-score: -1.45

## Cc1ccc([N+](=O)[O-])cc1S(=O)(=O)N(C)N=Cc1cnc2ccc(Br)cn12
[2]; TFE3-RCC UOK109 viability
  Potency: 23.5 nM (active)
[2]; [4]
  z-score: -2.11
[2]; [5]
  z-score: -3.04
[2]; [6]
  z-score: -2.3

## CCc1cnn2c(NCc3ccc[n+]([O-])c3)cc(N3CCCC[C@@H]3CCO)nc12
[2]; TFE3-RCC UOK109 viability
  Potency: 59 nM (active)
[2]; [4]
  z-score: -2.34
[2]; [5]
  z-score: -1.76
[2]; [6]
  z-score: -1.93

## CC(=O)N[C@@H]1[C@H](O[C@@H]2c3ccc(c(Cl)c3)Oc3cc4cc(c3O[C@H]3O[C@H](CO)[C@@H](O)[C@H](O)[C@H]3NC(=O)CCCCCCCC(C)C)Oc3ccc(cc3Cl)C[C@H]3NC(=O)[C@H](N)c5ccc(O)c(c5)Oc5cc(O)cc(c5)[C@H](NC3=O)C(=O)N[C@H]4C(=O)N[C@H]3C(=O)N[C@@H]2C(=O)N[C@@H](C(=O)O)c2cc(O)cc(O[C@H]4O[C@H](CO)[C@@H](O)[C@H](O)[C@H]4O)c2-c2cc3ccc2O)O[C@H](CO)[C@@H](O)[C@@H]1O
[2]; [4]
  z-score: 0.106
[2]; [5]
  z-score: 0.36
[2]; [6]
  z-score: 0.292

## CC1(C)[C@H](O[C@H]2O[C@H](C(=O)O)[C@@H](O)[C@H](O)[C@H]2O[C@@H]2O[C@H](C(=O)O)[C@@H](O)[C@H](O)[C@H]2O)CC[C@@]2(C)[C@H]1CC[C@]1(C)[C@H]2C(=O)C=C2[C@H]3C[C@@](C)(C(=O)O)CC[C@]3(C)CC[C@]21C
[2]; [4]
  z-score: 0.831
[2]; [5]
  z-score: 0.728
[2]; [6]
  z-score: 0.774

## CC(C)N1[N]C(=C2C=c3cc(O)ccc3=N2)c2c(N)ncnc21
[2]; TFE3-RCC UOK109 viability
  Potency: 1870 nM (active)
[2]; [4]
  z-score: -1.06
[2]; [5]
  z-score: -1.57
[2]; [6]
  z-score: -0.805

## COc1cc2c(Nc3ccc(Cl)c(Cl)c3F)ncnc2cc1OCC1C[C@@H]2CN(C)C[C@H]2C1
[2]; TFE3-RCC UOK109 viability
  Potency: 9350 nM (active)
[2]; [4]
  z-score: -3.52
[2]; [5]
  z-score: -1.85
[2]; [6]
  z-score: -1.7

## C#C[C@]1(O)CC[C@@H]2[C@@H]3CCC4=CC(=O)CC[C@@H]4[C@H]3CC[C@@]21CC
[2]; [4]
  z-score: 0.12
[2]; [5]
  z-score: -0.0153
[2]; [6]
  z-score: -0.174

## CS[C@H]1SC[C@@H]2C(=O)N(C)[C@H](C(C)C)C(=O)OC[C@H](NC(=O)c3cnc4ccccc4n3)C(=O)N[C@H](C)C(=O)N(C)[C@@H]1C(=O)N(C)[C@H](C(C)C)C(=O)OC[C@H](NC(=O)c1cnc3ccccc3n1)C(=O)N[C@H](C)C(=O)N2C
[2]; TFE3-RCC UOK109 viability
  Potency: 8.33 nM (active)
[2]; [4]
  z-score: -2.31
[2]; [5]
  z-score: -3.01
[2]; [6]
  z-score: -2.26

## CC(=O)N1CCN(c2ccc(OCc3nn(C)c(C)c3-c3cccc4c(CCCOc5cccc6ccccc56)c(C(=O)O)n(Cc5cccnc5)c34)cc2)CC1
[2]; TFE3-RCC UOK109 viability
  Potency: 935 nM (active)
[2]; [4]
  z-score: -1.06
[2]; [5]
  z-score: -1.35
[2]; [6]
  z-score: -1.45

## COc1cc(C)c(C=CC(C)=CC=CC(C)=CC(=O)O)c(C)c1C
[2]; [4]
  z-score: 0.993
[2]; [5]
  z-score: 0.342
[2]; [6]
  z-score: 1.02

## COC1=C(OC)C(=O)C(CC=C(C)CCC=C(C)CCC=C(C)CCC=C(C)CCC=C(C)CCC=C(C)CCC=C(C)CCC=C(C)CCC=C(C)CCC=C(C)C)=C(C)C1=O
[2]; [4]
  z-score: 0.576
[2]; [5]
  z-score: 0.211
[2]; [6]
  z-score: 0.661

## COc1ccc2c(c1OC)C(=O)OC2[C@H]1c2c(cc3c(c2OC)OCO3)CCN1C (some centres not stated)
3D7
  Potency: inactive
7G8
  Potency: inactive
AA1029
  Potency: inactive
AS120
  Potency: inactive
ATS189
  Potency: inactive
ATS95
  Potency: inactive
C2A
  Potency: inactive
CP185
  Potency: inactive
CP191
  Potency: inactive
CP192
  Potency: inactive
CP194
  Potency: inactive
CP201
  Potency: inactive
CP203
  Potency: inactive
CP211
  Potency: inactive
CP215
  Potency: inactive
CP217
  Potency: inactive
CP237
  Potency: inactive
CP238
  Potency: inactive
